High-throughput results from PubChem.
A selection: hits, their analogues and other compounds. The true share with any hit is near 3.2%.
ClpP mod – qHTS Assay for Activators of ClpP; AID 651965, 2013; ATP-dependent Clp protease proteolytic subunit (Bacillus subtilis (strain 168)), P80244; Potency, µM (series often up to 57.5 µM), without a hit: at the top dose activity change, negative = active; purified B. subtilis ClpP, FRET peptide cleavage, 20 min; 340,000 compounds, 1.9% hits; active means well fitted falling curve with a large enough effect; inconclusive means small, poorly fitted or top-dose-only effect; inactive means no such curve, though single readings can be large or run the other way; further: the source files actives as falling curves though it sought activators and does not explain the sign; nearly all actives have a fitted effect of over 65% in size
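Buffer: 100 mM Tris/HCl pH8, 100 mM KCl, 0.05% low protease BSA, 2.5% glycerol, 0.01% Tween-20. ClpP 10 microg/mL final; 20 min RT; delta FRET normalized to ADEP and DMSO controls.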
GLP1R cytotox – cytotoxic in the GLP-1 receptor inverse agonist counter-screen; HEK293 cAMP-luciferase reporter cells, luminescence, 24 h; Potency, µM (titrated, usually from 38.3 µM), without a hit: top-dose activity change, negative = inhibition, usual class: inhibitors; 410,000 compounds, 0.13% hits;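 further: loss of luciferase light is scored as toxicity; on the % scale 0 is the no-effect control and ±100 the full control effect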
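Luminescence readout: signal drop marks cytotoxicity. Plated cells grew 12 h at 37 °C, 5% CO2, received 23 nL compound for 24 h, then got luciferase reagent, read after 12 min at RT.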
GLP1R inv ag – GLP-1 receptor (human) inverse agonism; Potency, µM (titrated, usually from 38.3 µM), inactives show at the highest dose activity change, negative = inhibition, hits mostly inhibitors; P43220; 410,000 compounds, 1.6% hits; AID 624417; HEK293 GLP-1R CRE-luciferase, luminescence, 24 h; GLP-1R form is constitutively active; further: on the % scale 0 is the no-effect control and ±100 the full control effect; nearly all actives have a fitted effect of over 55% in size
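Assay principle: reduced luminescence from a cAMP-responsive reporter in HEK293 cells co-expressing a constitutively active GLP-1R. Conditions: 24 hr compound incubation, 37 deg C, 5% CO2.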
GLP1R ag – GLP-1 receptor (human) agonism | P43220 | HEK293 GLP-1R CRE-luciferase, luminescence, 4-6 h; cells express a hypersensitive GLP-1R form | Potency, µM (series often up to 45.6 µM), for inactives: at the top dose activation, usual class: activators | 380,000 compounds, 0.007% hits | AID 624172; further: % of control where 0% means no effect
An asterisk follows results filed as active; ? = inconclusive; . = no result given; [ ] = another dose, or the depositor's remark. Unless noted, the call rests on the fitted dose curve; in most records, active means well fitted curve in the direction sought with a large enough effect; inconclusive means small, poorly fitted or top-dose-only effect, or another doubt; inactive means no such curve, though single readings can be large; an effect the other way counts as inactive or inconclusive. Potency means the concentration at half of the fitted maximal effect.

SMILES	ClpP mod	GLP1R cytotox	GLP1R inv ag	GLP1R ag
CCN(CC)CCCNC(=O)c1ccccc1C	0%	-24%	0%	-1%
Cc1cc(C)c2cc(C(=O)N(C)C3CCN(C)CC3)[nH]c2c1	.	7%	5µM*	9%
COc1ccc(S(=O)(=O)N2CCN(C(=O)CNC(=O)c3ccc4c(c3)OCO4)CC2)cc1	28µM*	18%	13%	-8%
CC1=C(C(=O)Nc2cccnc2)C(c2cccc(Br)c2)n2nc(SCc3ccccc3)nc2N1 (stereo not drawn)	5%	-15%	15%	-2%
CCc1ccc(NC(=O)Cn2c(=O)n(Cc3ccc(C)cc3)c(=O)c3cccnc32)cc1	-1%	0%	-28%	.
O=C(Nc1ccncc1)C1CCCN(S(=O)(=O)c2cccc3cccnc23)C1 (stereo not drawn)	-4%	-24%	1.8µM*	8%
CCOc1ccc(CNC(=O)C2CCN(C(=O)N3CC(CC)Oc4ccc(C)cc43)CC2)cc1OC (stereo not drawn)	0%	-12%	-19%	.
COC(=O)c1c(SC)nc2ccccc2c1OCc1ccc(Cl)cc1	-10%	7%	?	.
COc1cccc(N=Nc2c(N)[nH]n3c(=O)cc(-c4ccccc4)nc23)c1	15%	-15%	5%	-10%
Cc1nnc(NC(=O)c2ccc(N3CCCC3=O)cc2)s1	-5%	-4%	8%	7%
COc1ccc(CN2CC(=O)N3[C@H]4c5ccc(OC)cc5OC[C@@H]4[C@H](c4ccccc4)[C@]3(C)C2=O)cc1	0%	-13%	?	1%
Cc1ccc(OCC(=O)Nc2cccc(-c3nc4ccccc4s3)c2)cc1	?	-8%	10%	.
Cc1nn(-c2ccccc2)c(N2CCCC2)c1/C=N/NC(=S)Nc1cc(C(F)(F)F)ccc1Cl	28µM*	-2%[1.53 µM]	?	-4%
CCOC(=O)c1ccc(NC(=O)CCc2c(C)nc3c(c(C)nn3C(C)(C)C)c2C)cc1	?	-22%	7.9µM*	-6%
Cc1ccc(C)c(Cn2cc(S(=O)(=O)c3ccc(Cl)cc3)c(=O)c3cc(F)ccc32)c1	-1%	-4%	3%	.
CCOc1cc2oc(=O)c3c(c2cc1Cl)CCC3	-25%	-4%	48%	-4%
O=C(NCc1cccs1)Nc1ccc(Cl)cc1	20µM*	-5%	-20%	7%
O=[N+]([O-])c1ccc(C=C2c3ccccc3-c3ccccc32)cc1	0%	.	.	.
Cn1c(SCC(N)=O)nc2c([nH]c3ccccc32)c1=O	-14%	7%	3%	.
CC(C)=CCC/C(C)=C\CC/C(C)=C\CC/C=C(\C)CC/C=C(\C)CCC=C(C)C	.	.	.	-5%
CCOc1ccccc1NC(=O)C(Cc1ccccc1)NS(=O)(=O)c1ccc(Br)s1 (stereo not drawn)	-4%	-7%	11µM*	-13%
O=C(Cn1nc(Cl)nc1Cl)c1ccccc1	.	-3%	-1%	5%
Cc1ccc(NS(=O)(=O)c2cccc(C(=O)NCC(c3ccc(F)cc3)N3CCOCC3)c2)cc1 (stereo not drawn)	.	-11%	10µM*	5%
CC(=O)[C@@]1(O)CC[C@H]2[C@@H]3C=C(Cl)C4=CC(=O)CC[C@]4(C)[C@H]3CC[C@@]21C	.	.	.	-3%
O=C(CN1CCN(c2ccc(O)cc2)CC1)Nc1cc([N+](=O)[O-])ccc1Cl	16µM*	-20%	?	-3%
SMILES	ClpP mod	GLP1R cytotox	GLP1R inv ag	GLP1R ag
COC(=O)c1cc(NS(=O)(=O)c2ccc(NCc3cccnc3)c(N)c2)cc(C(=O)OC)c1	-2%	-14%	11%	0%
O=C(C1COc2cc(S(=O)(=O)Nc3ccc(Cl)cc3)ccc2O1)N1CCCC1 (stereo not drawn)	1%	0%	-28%	.
COc1ccc(-c2noc(-c3nnn(-c4ccc(C(C)C)cc4)c3C)n2)cc1OC	-23%	0%	8%	.
COc1ccc2cc(CNc3ccc(C)cc3)c(=O)n(CC(=O)Nc3ccc(C)cc3Cl)c2c1	-7%	-2%	8%	0%
COc1cccc(C(=O)N(Cc2cc3cc(C)ccc3[nH]c2=O)CC2CCCO2)c1 (stereo not drawn)	32µM*	?	0%	8%
COCCNC(=O)c1cc2c(-c3ccccc3F)nn(C)c2s1	25µM*	-1%	20%	-1%
C=CC(COCc1ccccc1)N(Cc1ccc(OC)cc1)S(=O)(=O)c1ccccc1Br (stereo not drawn)	-2%	8%	?	-6%
CCc1cc2c3c(c(=O)oc2cc1OC)CCCC3	35µM*	2%	-20%	4%
CC(C)CNc1oc(-c2ccco2)nc1C#N	18µM*	8%	20%	13%
Brc1ccc2[nH]c3c(N4CCc5ccccc5C4)ncnc3c2c1	32µM*	-29%	4%	-4%
O=C(O)C1C2C=CC(C2)C1C(=O)NCc1ccc(Cl)c(Cl)c1 (stereo not drawn)	-1%	-14%	11µM*	3%
OCCOCCNc1ncnc2c1c(-c1ccccc1)cn2-c1ccccc1	-4%	-3%	2%	27%
O=C(CSc1nc2c([nH]c3ccccc32)c(=O)n1-c1ccc(F)cc1)NC1CCCCC1	-7%	-22%	-11%	.
Cc1ccc(C)c(-n2cc(CNCCCn3cccn3)c(-c3ccccc3)n2)c1	.	1%	11µM*	0%
O=C(c1cc2ccc3cccnc3c2[nH]1)N1CCCCC1	-3%	4%	6.3µM*	.
O=c1cc(-c2ccccc2)[nH]c2nc3ccccc3n12	11µM*	8%	0%	-1%
CNS(=O)(=O)c1cn(CC(=O)Nc2ccc(C)cc2C)cc1S(=O)(=O)NC	1%	-6%	6%	.
CCOC(=O)C1CCCN(C(=O)CCC(=O)Nc2ccc3nc(N4CCOCC4)cc(C)c3c2)C1 (stereo not drawn)	8.9µM*	5%	24%	4%
CCCCn1c(NC(=O)c2ccccc2Cl)c(C#N)c2nc3ccccc3nc21	-21%	465%	5.6µM*	-4%
CCNC(=O)c1c(O)c2ccccc2[nH]c1=O	25µM*	136%	10µM*	4%
CCOC(=O)c1oc2ccc(Br)cc2c1NC(=O)CN1CCN(C)CC1	-2%	-3%	8.9µM*	10µM*
N#CCC(=O)N/N=C/c1cn(Cc2ccc(Cl)c(Cl)c2)c2ccccc12	.	?	1.3µM*	6%
COc1cnc(-c2ccccc2)nc1Oc1cccc(C)c1C	-1%	17%	11µM*	5%
CCc1ccccc1NC(=O)c1sc2nc(C)cc(C)c2c1N	32µM*	1%	28%	5%
CCOC(=O)c1c(C)n(-c2ccccc2)c2ccc(OC(=O)COc3ccc(Cl)cc3)cc12	3%	9%	2%	.
CCOC(=O)Cc1ccc(NC(=O)N2CCc3c(sc4c3CCCC4)C2c2ccc(F)cc2)cc1 (stereo not drawn)	-6%	0%	4µM*	.
